# Data taken from PubChem BioAssay (EPA / NIEHS).
# Where “and” joins values, the source holds several entries; their conditions need not be identical. Equal values may be shown once. Records with an inconclusive call do not appear. Calls of active or inactive are those of the source. Rule for the calls: active = hit-call score of the fitted dose curve at least 0.9, where 1 is the maximum; inconclusive = response in the unintended direction; inactive = score below 0.9.
# Columns and labels:
# [1] = tested on: guinea pig Muscarinic, Peripheral (Mperiperal) Receptor, Non-selective Binding, gene 100379235; assay: NVS_GPCR_gMPeripheral_NonSelective: NovaScreen (NVS) G Protein-Coupled Receptor Assay for guinea pig Muscarinic, Peripheral (Mperiperal) Receptor, Non-selective Binding (AID 2283250)
# Summary of the method: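 Guinea pig bladder membranes, radioligand binding read 1 h after dosing by filter scintillation counting; loss of signal vs DMSO. Primary duplicate screen at 25 uM, then concentration-response up to 50 uM.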
# [2] = target: human Serotonin, 5-Hydroxytryptamine Receptor 5A (5HT5A), HTR5A (gene 3361) (UniProt P47898); assay: NVS_GPCR_h5HT5A: NovaScreen (NVS) G Protein-Coupled Receptor Assay for human Serotonin, 5-Hydroxytryptamine Receptor 5A (5HT5A) (AID 2283251)
# Summary of the method: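 Cell-free radioligand displacement binding on HEK293-derived membrane protein, 1 h incubation, filter-based scintillation counting. Primary screen in duplicate at 25 uM, actives followed in concentration series; loss of signal fitted versus DMSO.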
# [3] = target: human Serotonin, 5-Hydroxytryptamine Receptor 6 (5HT6), HTR6 (gene 3362) (UniProt P50406); assay: NVS_GPCR_h5HT6: NovaScreen (NVS) G Protein-Coupled Receptor Assay for human Serotonin, 5-Hydroxytryptamine Receptor 6 (5HT6) (AID 2283253)
# Summary of the method: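 Radioligand binding to 5HT6 in HEK293-derived membranes, cell-free, 1 h after dosing; bound ligand measured by filter-based scintillation counting. Primary screen in duplicate at 25 uM; actives retested in concentration series.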
# [4] = target: human Serotonin, 5-Hydroxytryptamine Receptor 7 (5HT7), HTR7 (gene 3363) (UniProt P34969); assay: NVS_GPCR_h5HT7: NovaScreen (NVS) G Protein-Coupled Receptor Assay for human Serotonin, 5-Hydroxytryptamine Receptor 7 (5HT7) (AID 2283255);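 note: hits reduce specific radioligand binding relative to DMSO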
# Summary of the method: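 Radioligand displacement on membranes from CHO cells expressing human 5HT7, 1 h incubation, filter-based scintillation counting. Primary screen used a single 25 uM concentration in duplicate; actives were followed up in concentration series.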
# [5] = tested on: guinea pig Leukotriene B4 Receptor (LTB4), gene 100379538; assay: NVS_GPCR_gLTB4: NovaScreen (NVS) G Protein-Coupled Receptor Assay for guinea pig Leukotriene B4 Receptor (LTB4) (AID 2283247)
# Summary of the method: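 Radioligand displacement on guinea pig spleen membranes, filter-based scintillation counting 2 h after dosing. Primary duplicate single point at 25 uM; hits over threshold (e.g. 30% inhibition) run in concentration-response up to 50 uM, DMSO baseline.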
# [6] = target: guinea pig Opioid, Kappa 1 Receptor (OpiateK), OPRK1 (gene 100135587) (UniProt P41144); assay: NVS_GPCR_gOpiateK: NovaScreen (NVS) G Protein-Coupled Receptor Assay for guinea pig Opioid, Kappa 1 Receptor (OpiateK) (AID 2283252);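 note: radioligand displacement from kappa opioid receptor in guinea pig cerebellar membranes; active means reduced radioligand binding relative to DMSO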
# Summary of the method: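 Guinea pig cerebellar membranes, radioligand displacement with filter-based scintillation counting, 2 h after dosing. Primary screen single concentration 25 uM in duplicate; actives retested in concentration series; loss of binding fitted versus DMSO.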
# [7] = tested on: bovine Histamine 1 Receptor (H1), gene 281231; assay: NVS_GPCR_bH1: NovaScreen (NVS) G Protein-Coupled Receptor Assay for bovine Histamine 1 Receptor (H1) (AID 2283246)
# Summary of the method: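 Radioligand displacement on bovine cerebellar membranes, 1 h after dosing, filter-based scintillation read-out; loss of signal vs DMSO. Duplicate single-concentration screen at 25 uM, then concentration-response up to 50 uM for hits.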
# [8] = target: human Serotonin, 5-Hydroxytryptamine Receptor 2A (5HT2A), HTR2A (gene 3356) (UniProt P28223); assay: NVS_GPCR_h5HT2A: NovaScreen (NVS) G Protein-Coupled Receptor Assay for human Serotonin, 5-Hydroxytryptamine Receptor 2A (5HT2A) (AID 2283249)
# Summary of the method: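 Human cortex membranes, cell-free radioligand binding; filter-based scintillation read 1.5 h after dosing. Duplicate screen at 25 uM first; displacement of specific binding (loss of signal) versus DMSO.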
# [9] = NVS_GPCR_bNPY_NonSelective: NovaScreen (NVS) G Protein-Coupled Receptor Assay for bovine Neuropeptide Y (NPY) Receptor, Non-selective Binding (AID 2283245)
# Summary of the method: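 Bovine hippocampal membranes incubated 1 hour with radioligand and test chemical. Bound ligand measured by filter-based scintillation counting. Single-concentration screen at 25 uM in duplicate, then concentration-response up to 50 uM.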
# [10] = target: guinea pig Leukotriene D4 Receptor (LTD4), CYSLTR1 (gene 100135514) (UniProt Q2NNR5); assay: NVS_GPCR_gLTD4: NovaScreen (NVS) G Protein-Coupled Receptor Assay for guinea pig Leukotriene D4 Receptor (LTD4) (AID 2283248)
# Summary of the method: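 Radioligand displacement on guinea pig lung membranes, 1 h incubation, filtration and scintillation counting; DMSO as negative control. Duplicate 25 uM primary screen, then singleton concentration-response up to 50 uM.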
# human Serotonin, 5-Hydroxytryptamine Receptor 2A (5HT2A), HTR2A (gene 3356), sequence (P28223 whole entry, looked up): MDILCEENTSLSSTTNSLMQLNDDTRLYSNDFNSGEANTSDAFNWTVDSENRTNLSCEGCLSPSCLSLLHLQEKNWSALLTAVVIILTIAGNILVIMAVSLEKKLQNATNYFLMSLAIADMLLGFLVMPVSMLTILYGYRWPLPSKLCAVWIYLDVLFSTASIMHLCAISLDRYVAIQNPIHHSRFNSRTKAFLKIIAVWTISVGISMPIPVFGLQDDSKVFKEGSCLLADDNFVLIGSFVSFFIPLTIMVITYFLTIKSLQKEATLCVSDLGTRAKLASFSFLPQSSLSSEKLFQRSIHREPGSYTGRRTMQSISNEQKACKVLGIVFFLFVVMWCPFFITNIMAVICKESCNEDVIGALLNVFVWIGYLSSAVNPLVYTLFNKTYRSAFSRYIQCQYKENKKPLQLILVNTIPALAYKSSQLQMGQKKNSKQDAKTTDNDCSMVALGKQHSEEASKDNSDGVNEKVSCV
# human Serotonin, 5-Hydroxytryptamine Receptor 6 (5HT6), HTR6 (gene 3362), sequence (P50406 whole entry, looked up): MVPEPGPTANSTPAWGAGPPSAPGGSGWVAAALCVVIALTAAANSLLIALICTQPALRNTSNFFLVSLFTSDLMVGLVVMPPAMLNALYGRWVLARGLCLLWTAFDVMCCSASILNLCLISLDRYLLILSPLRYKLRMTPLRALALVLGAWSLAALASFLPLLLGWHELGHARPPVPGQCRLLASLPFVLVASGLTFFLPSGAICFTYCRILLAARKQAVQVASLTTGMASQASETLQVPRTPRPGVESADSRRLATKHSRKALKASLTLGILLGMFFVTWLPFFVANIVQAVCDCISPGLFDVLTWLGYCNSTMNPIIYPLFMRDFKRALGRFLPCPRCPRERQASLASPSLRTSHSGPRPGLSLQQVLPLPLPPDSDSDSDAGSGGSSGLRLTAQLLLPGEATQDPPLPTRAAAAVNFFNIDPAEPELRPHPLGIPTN
# guinea pig Opioid, Kappa 1 Receptor (OpiateK), OPRK1 (gene 100135587), sequence (P41144 whole entry, looked up): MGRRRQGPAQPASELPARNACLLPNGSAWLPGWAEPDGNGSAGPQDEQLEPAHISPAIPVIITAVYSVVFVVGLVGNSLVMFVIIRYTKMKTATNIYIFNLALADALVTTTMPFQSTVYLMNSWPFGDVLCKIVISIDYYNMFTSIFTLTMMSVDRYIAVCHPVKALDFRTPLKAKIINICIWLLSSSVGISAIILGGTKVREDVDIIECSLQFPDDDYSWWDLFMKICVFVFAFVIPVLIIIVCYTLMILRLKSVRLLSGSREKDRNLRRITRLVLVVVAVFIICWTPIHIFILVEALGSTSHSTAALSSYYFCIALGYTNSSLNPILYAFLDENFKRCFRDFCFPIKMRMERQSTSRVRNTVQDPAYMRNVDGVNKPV
# human Serotonin, 5-Hydroxytryptamine Receptor 5A (5HT5A), HTR5A (gene 3361), sequence (P47898 whole entry, looked up): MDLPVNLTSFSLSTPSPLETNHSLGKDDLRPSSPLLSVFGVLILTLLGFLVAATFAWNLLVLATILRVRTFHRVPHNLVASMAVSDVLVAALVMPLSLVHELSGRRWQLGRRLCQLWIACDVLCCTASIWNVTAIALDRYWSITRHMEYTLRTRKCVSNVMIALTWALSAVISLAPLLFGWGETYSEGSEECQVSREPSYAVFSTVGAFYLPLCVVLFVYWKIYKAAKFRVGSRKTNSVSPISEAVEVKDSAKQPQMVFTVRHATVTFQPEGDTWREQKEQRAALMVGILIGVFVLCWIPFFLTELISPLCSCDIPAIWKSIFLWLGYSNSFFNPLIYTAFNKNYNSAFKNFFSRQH
# guinea pig Leukotriene D4 Receptor (LTD4), CYSLTR1 (gene 100135514), sequence (Q2NNR5 whole entry, looked up): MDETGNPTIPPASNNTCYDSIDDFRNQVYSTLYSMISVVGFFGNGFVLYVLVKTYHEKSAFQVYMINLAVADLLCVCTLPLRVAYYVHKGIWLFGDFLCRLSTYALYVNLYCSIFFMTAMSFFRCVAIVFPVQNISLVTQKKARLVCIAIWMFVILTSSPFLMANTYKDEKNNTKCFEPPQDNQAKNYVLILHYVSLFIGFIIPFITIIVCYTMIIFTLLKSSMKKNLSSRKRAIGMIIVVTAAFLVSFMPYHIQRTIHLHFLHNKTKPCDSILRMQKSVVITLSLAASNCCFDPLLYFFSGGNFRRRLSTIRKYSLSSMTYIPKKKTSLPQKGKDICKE
# human Serotonin, 5-Hydroxytryptamine Receptor 7 (5HT7), HTR7 (gene 3363), sequence (P34969 whole entry, looked up): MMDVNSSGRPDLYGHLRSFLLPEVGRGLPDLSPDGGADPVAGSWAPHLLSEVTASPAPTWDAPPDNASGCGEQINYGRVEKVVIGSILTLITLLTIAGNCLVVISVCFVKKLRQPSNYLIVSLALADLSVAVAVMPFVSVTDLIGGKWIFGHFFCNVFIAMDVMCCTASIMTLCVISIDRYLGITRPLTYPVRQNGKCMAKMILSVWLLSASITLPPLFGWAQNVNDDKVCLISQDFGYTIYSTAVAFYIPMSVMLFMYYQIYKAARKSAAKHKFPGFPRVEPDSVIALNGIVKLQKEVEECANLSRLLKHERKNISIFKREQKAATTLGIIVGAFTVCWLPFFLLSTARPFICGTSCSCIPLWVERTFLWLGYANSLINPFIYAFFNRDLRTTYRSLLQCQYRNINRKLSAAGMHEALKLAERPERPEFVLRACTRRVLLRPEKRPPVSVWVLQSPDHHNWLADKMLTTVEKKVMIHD
compound,measurement,setting,value
Cc1cc2c(cc1C(F)(F)F)N(C(=O)Nc1ccc(Oc3cccnc3C)nc1)CC2,outcome,[1],inactive
same,AC50,[2],4.76 µM (active)
same,AC50,[3],2.91 µM (active)
same,outcome,[4],inactive
CC(C)(O)c1ccc(CNC(=O)c2cccnc2Oc2ccc3nonc3c2)cc1,AC50,[5],0.646 µM (active)
same,AC50,[6],14.3 µM (active)
O=C(O)Cc1cc(I)c(Oc2ccc(O)c(I)c2)c(I)c1,AC50,[5],0.623 µM (active)
same,outcome,[2],inactive
CCCCCCCC[Si](OCC)(OCC)OCC,outcome,[6],inactive
O=C1c2ccccc2C(=O)N1CCc1noc(-c2ccc(CN3CCCCCC3)s2)n1,AC50,[7],12.1 µM (active)
same,AC50,[8],2.4 µM (active)
same,AC50,[1],4.5 µM (active)
same,outcome,[6],inactive
same,AC50,[4],8.12 µM (active)
Cc1ccc2oc(CN(Cc3ccccc3)C(=O)Nc3c(F)cc(F)cc3F)c(-c3ccc(Cl)cc3)c2c1,outcome,[7],inactive
CCCCCCCCCC(=O)O,outcome,[5],inactive
same,outcome,[4],inactive
Cc1oc2c(NC(=O)c3c(Cl)cccc3Cl)cccc2c1C(C)(C)O,AC50,[7],25 µM (active)
Clc1cc(Cl)c2c(c1)N=C1CCCCCN1C2,AC50,[1],6.74 µM (active)
same,AC50,[6],10.5 µM (active)
CN(C)c1ccc(C(=C2C=CC(=[N+](C)C)C=C2)c2ccc(N(C)C)cc2)cc1,AC50,[9],11.2 µM (active)
same,AC50,[1],5.05 µM (active)
same,AC50,[2],1.99 µM (active)
same,AC50,[6],4.24 µM (active)
same,AC50,[3],13.9 µM (active)
same,AC50,[4],4.11 µM (active)
NCc1cccc(C2CCN(C(=O)c3ccc(C#Cc4ccccc4F)o3)CC2)c1,AC50,[9],25 µM (active)
same,AC50,[1],9.09 µM (active)
same,AC50,[2],18.4 µM (active)
same,AC50,[6],25 µM (active)
same,AC50,[3],8.69 µM (active)
same,AC50,[4],6.87 µM (active)
Cc1cc(F)ccc1-c1cc(N2CC[C@@H](O)[C@H]2CO)ncc1N(C)C(=O)C(C)(C)c1cc(C(F)(F)F)cc(C(F)(F)F)c1,outcome,[10],inactive
same,AC50,[2],7.83 µM (active)
same,AC50,[3],11.7 µM (active)
same,AC50,[4],2.69 µM (active)
C[C@]12CC[C@@H]3c4ccc(O)cc4CC[C@H]3[C@@H]1CC[C@H]2O,AC50,[3],25 µM (active)
CC[C@H](NC(=O)c1cc(F)ccc1NS(=O)(=O)c1cccc2cccnc12)c1ccccc1,AC50,[5],0.206 µM (active)
same,outcome,[10],inactive
same,AC50,[3],1.31 µM (active)
CCOC(=O)O[C@H](C)OC(=O)c1ccc2c(c1)cc(C(=O)NC1CCN(C(C)C)CC1)n2Cc1cc(-c2ccc(Cl)s2)on1,AC50,[9],23.6 µM (active)
same,AC50,[8],23.6 µM (active)
same,AC50,[1],16.6 µM (active)
same,AC50,[2],6.7 µM (active)
same,AC50,[3],7.12 µM (active)
same,AC50,[4],2.12 µM (active)
CC(C)(C)c1cc(/C=C2\SC(N)=NC2=O)cc(C(C)(C)C)c1O,outcome,[7],inactive
O=c1[nH]sc2ccccc12,AC50,[10],3.31 µM (active)
same,AC50,[2],14.2 µM (active)
same,AC50,[6],21.5 µM (active)
same,AC50,[3],14.3 µM (active)
same,AC50,[4],14.7 µM (active)
c1ccc(C[n+]2cccc3ccccc32)cc1,AC50,[1],8.25 µM (active)
same,AC50,[6],11.8 µM (active)
COc1cc(C(=O)NC2CCN(C)CC2)ccc1Nc1ncc2c(n1)N(C1CCCC1)CC(F)(F)C(=O)N2C,AC50,[8],23.2 µM (active)
same,AC50,[1],9.85 µM (active)
same,AC50,[6],23.2 µM (active)
same,AC50,[4],3.25 µM (active)
CN1C(=O)N(c2ccccc2Br)Cc2cnc(Nc3ccc4c(c3)OCC(CO)O4)nc21 (stereo not drawn),outcome,[2],inactive
same,outcome,[4],inactive
CCCCOC(=O)c1ccc(O)cc1,outcome,[6],inactive
COc1ccc2cc(S(=O)(=O)N[C@H](CC(=O)N[C@H](Cc3ccc(CN4[C@H](C)CCC[C@@H]4C)cc3)C(=O)N(C)C(C)C)c3ccc4c(c3)OCO4)ccc2c1,AC50,[9],10.7 µM (active)
same,AC50,[8],7.94 µM (active)
same,AC50,[1],5.48 µM (active)
same,outcome,[2],inactive
same,AC50,[6],0.548 µM (active)
same,outcome,[4],inactive
CCN(Cc1cccnc1)C(=O)c1cccc(Cl)c1[C@]1(C)C(=O)N(Cc2ccc(OC)cc2OC)c2ccc(Cl)cc21,outcome,[9],inactive
same,AC50,[10],9.32 µM (active)
same,AC50,[8],15.9 µM (active)
same,AC50,[2],4.88 µM (active)
same,AC50,[6],11.1 µM (active)
same,AC50,[4],6.41 µM (active)
CCCCCCCCCCCC[N+](C)(C)C,outcome,[9],inactive
same,AC50,[8],4.04 µM (active)
same,AC50,[1],4.49 µM (active)
same,AC50,[4],17.3 µM (active)
CC/C(=C(/CC)c1ccc(O)cc1)c1ccc(O)cc1,AC50,[10],5.08 µM (active)
same,outcome,[2],inactive
same,AC50,[6],15.1 µM (active)
same,AC50,[3],25 µM (active) and 19.5 µM (active)
CCN(CC)C(=O)c1cc(S(=O)(=O)Cc2ccccc2)c(N2CCC(c3ccccc3)CC2)cc1N(CC)CCN(C)C,outcome,[9],inactive
same,AC50,[8],8.55 µM (active)
same,AC50,[1],12 µM (active)
same,AC50,[2],4.84 µM (active)
same,AC50,[6],23.4 µM (active)
same,AC50,[3],0.971 µM (active)
same,AC50,[4],8.87 µM (active)
CCN(Cc1cccc(S(=O)(=O)O)c1)c1ccc(C(=C2C=CC(=[N+](CC)Cc3cccc(S(=O)(=O)O)c3)C=C2)c2ccccc2S(=O)(=O)[O-])cc1,AC50,[4],10.3 µM (active)
CC(C)(C)c1csc(-c2cc3cc(OCc4ccccc4CC(=O)O)ccc3o2)n1,AC50,[10],0.0125 µM (active)
same,outcome,[2],inactive
CCCCCCCCCCCO,outcome,[9],inactive
CN(C[C@@H](CC[N+]12CCC(C3CCCCC3)(CC1)CC2)c1ccc(Cl)c(Cl)c1)C(=O)c1cc(C(F)(F)F)cc(C(F)(F)F)c1,AC50,[5],0.166 µM (active)
same,AC50,[3],10.5 µM (active)
same,AC50,[4],1.53 µM (active)
COc1cccc([C@H](O)C2CCN(CCc3ccc(F)cc3)CC2)c1OC,AC50,[7],5.41 µM (active)
same,AC50,[6],12.1 µM (active)
same,AC50,[4],0.395 µM (active)
Cc1occc1C(=O)Nc1ccc(C(=O)N2CCC(F)(F)/C(=C\C(=O)N3CCC(N4CCCCC4)CC3)c3ccccc32)cc1,AC50,[1],5.65 µM (active)
same,AC50,[6],2.49 µM (active)
same,AC50,[4],4.89 µM (active)
O=CCCCC=O,outcome,[7],inactive
CN(C)C(=O)C1(N2CCCCC2)CCN(CC[C@@]2(c3ccc(Cl)c(Cl)c3)CN(C(=O)c3ccccc3)CCO2)CC1,AC50,[9],15.1 µM (active)
same,AC50,[8],0.957 µM (active)
same,AC50,[1],8.87 µM (active)
same,AC50,[2],15.7 µM (active)
same,AC50,[6],5.78 µM (active)
same,AC50,[3],23.6 µM (active)
same,AC50,[4],3.39 µM (active)
CCCCCCCCOC(=O)c1cc(O)c(O)c(O)c1,AC50,[2],25 µM (active)
same,AC50,[4],17 µM (active)
CCCOC(=O)c1cc(O)c(O)c(O)c1,outcome,[5],inactive
OC12N=C(c3ccccc3)SC1Cc1cc(Cl)ccc12 (stereo not drawn),outcome,[8],inactive
